For the experiment, the target named is Glucose transporter (Leishmania mexicana) (UniProt O61059). The experiment in a line: ST_JUDE_LEISH: Cytotoxicity at 2uM final concentration against transgenic Leishmania Mexicana promastigotes LmGT2 that are glucose transport deficient and complemented with the L. Mexicana glucose transporter 2. Activity is measured by DNA content using SYBR green in vitro. Format: functional.
Usually inhibition stands for the drop in the measured response relative to a control, in per cent. As to `Cc1nc2nc(N)nc(N)c2c(C)c1Cc1cccc(C(N)=O)c1`, the inhibition is -1.43%.

For `FC(F)(F)c1ccc(CNC2CCN(CC3CCCCC3)CC2)cc1`, the inhibition was 8.5%.

With `Cc1cc(NC(=O)NCCN2CCC(NS(=O)(=O)c3cccc(Br)c3)C2)c2ccccc2n1` (stereo not given), the inhibition was 0.42%.

Consider `Cc1nnsc1C(=O)Nc1cccc(-c2cccc(-c3nc4cc(C(F)(F)F)ccc4[nH]3)c2)c1`, for which the inhibition was found to be 6.93%.

Turning to `COC(=O)c1ccc(CCCNCC(O)c2cccc(C(F)(F)F)c2)cc1` (stereo not given), the inhibition was found to be 6.4%.

With `O=C(Nc1cccc(-c2nn3ccccc3c2-c2ccnc(Nc3cccc(F)c3)n2)c1)C1CCCCC1`, the inhibition was -1.4%.

Regarding `O=S(=O)(c1ccc(OCc2ccc(Cl)cc2)cc1)c1cc2c(cc1O)CCN(C1CCC1)CC2`, the inhibition worked out at 1.15%.

In the case of `N#Cc1ccc(N2CCN(Cc3ccc(-c4ccc(-c5nc6cc(C(F)(F)F)ccc6[nH]5)s4)cc3)CC2)nc1`, the inhibition came out at 0.96%.

With `CC(C)NCc1ccc(OCc2cccc(COc3ccc(CNC(C)C)cc3I)c2)c(I)c1`, the inhibition came to 113%.

For the compound `O=c1cc(N2CCNCC2)c(Cl)nn1Cc1ccc(NS(=O)(=O)c2ccc(Oc3ccccc3)cc2)cc1`, the inhibition stood at 1.23%.

With `CNC(=O)c1cnc(Nc2ccc(OCC(O)CN(C)C)cc2)nc1Nc1cccc([N+](=O)[O-])c1` (stereo not given), the inhibition was determined as 3.56%.

For `c1ccc2c(C3CCN(CCCCOc4ccc5c(c4)CCN(CC4CC4)CC5)CC3)c[nH]c2c1`, the inhibition came to 6.07%.

`CCCC(=O)Nc1ccc(OCCCN(Cc2ccccc2OC(F)(F)F)c2ccc(C#N)c(C(F)(F)F)c2)cc1`: the inhibition was 5.47%.

As to `Cc1cc(N[C@@H](CC(C)C)C(=O)NC2CCCC2)nc(NCCc2ccc(F)cc2)n1`, the inhibition is 0.03%.

Regarding `CC(C)NCc1ccc(-c2ccc(CN3CCCC(c4ccccc4)C3)cc2)c(C(=O)NCC2CCCCC2)c1` (stereo not given), the inhibition was -6.06%.

For the compound `O=C(Nc1cccc(CN2CCN(Cc3cccc(O)c3)CC2)c1)c1cc2ccccc2s1`, the inhibition worked out at 3.74%.

For `Cc1nc(-c2cccc(Nc3nccc(NCC(O)c4cccc(F)c4)n3)c2)cs1` (stereo not given), the inhibition was -3.57%.

As for `Cc1cccc2nc(-c3cccc(-c4ccc(CNCc5cccc(N)c5)cc4)c3)[nH]c12`, the inhibition was -2.56%.

For `CC(C)N1CCN(c2ccc(OCCCCN3CCN(c4cccc(Cl)c4Cl)CC3)c(C(F)(F)F)c2)CC1`, the inhibition stood at 0.98%.

On to `C[C@H](Cc1ccc(S(=O)(=O)c2ccc(C[C@@H](C)NC[C@H](O)c3cccc(Cl)c3)cc2)cc1)NC[C@H](O)c1cccc(Cl)c1`, for which the inhibition amounted to 2.18%.

Turning to `COc1ccc2nccc([C@@H](O)CN3CCC(NCc4cc5ccccc5cn4)CC3)c2n1`, the inhibition is 7.09%.

Regarding `Cn1cnc(-c2ccc3c(c2)CCN(CCC2CCC(NC(=O)/C=C/c4ccc(F)cc4)CC2)CC3)c1` (stereo not given), the inhibition is 60.9%.

`Clc1cc(Cl)c2c(c1)C(NCCCNc1nc3ccccc3[nH]1)CCO2` (stereo not given): the inhibition was determined as 28.1%.

On to `COc1ccc(Nc2nccc(NCC(O)c3ccc(C(F)(F)F)cc3)n2)cc1` (stereo not given), for which the inhibition stood at 2.61%.

`COc1ccc(CNCc2ccccc2)cc1-c1ccc(S(=O)(=O)NCCN2CCCC2)s1`: the inhibition was determined as 4.5%.

Consider `CC1(C)Cc2c([nH]c3ccccc23)C(CCCCCCCCC2=NC(C)(C)Cc3c2[nH]c2ccccc32)=N1`, for which the inhibition is 0.21%.

Take `C=C[C@H]1CN(CCCCCCC)CC[C@H]1C[C@@H](Cc1ccnc2ccc(OC)cc12)OC(=O)[C@](OC)(c1ccccc1)C(F)(F)F`: the inhibition is -3.72%.

As to `CC(C)C(C(=O)Nc1ccc(S(=O)(=O)N(C)C)cc1)c1ccc(Cl)cc1` (stereo not given), the inhibition turned out to be 0.19%.

In the case of `COc1ccc2nccc([C@@H](O)CN3CCC(NCc4ccc5c(c4)NC(=O)CS5)CC3)c2c1`, the inhibition is -0.16%.

Turning to `NCCCCNc1cc(-c2ccnc(Nc3cccc(Cl)c3)n2)ccn1`, the inhibition is 76.5%.

Turning to `N#Cc1cccc(C(=O)Nc2cccc(-c3cccc(CN4CCNCC4)c3)c2)c1`, the inhibition was 3.25%.

For `C=CCc1cc(Br)ccc1OCCCOc1c(C)nc(N)nc1N`, the inhibition worked out at 57%.

For the compound `O=c1cc(NCCC(CNCc2ccc(Br)o2)NCc2cc(Br)cc(Br)c2)[nH]c2ccccc12` (stereo not given), the inhibition was 6.87%.

Take `CC(C)(C)C(=O)Nc1ccc(N2CCN(C(c3ccccc3)c3ccccc3)CC2)c(Cl)c1`: the inhibition came to 4.93%.

For `COc1ccc(NC(=O)c2ccc(Br)c(C)c2)cc1N1CCN(CCCCc2ccccc2)CC1`, the inhibition came to 0.85%.

With `Cc1nnc(-c2ccc3ccccc3c2)c2cn(-c3cccc([N+](=O)[O-])c3)nc12`, the inhibition came to 3.91%.

Take `Cc1c(O)cccc1Nc1ccnc2ccc(C(F)(F)F)cc12`: the inhibition is -1.33%.

Take `CN(C)CCNCc1cccc(-c2ccc3c(Nc4ccc(F)cc4Cl)ccnc3c2)c1`: the inhibition was found to be 5.03%.

As to `COc1ccc(Nc2nc(=Nc3ccccc3)nc(NN=Cc3cc(Cl)ccc3O)[nH]2)cc1`, the inhibition is 1.08%.

Regarding `c1ccc2c(Nc3ccc(OCCOCCOc4ccc(Nc5c6ccccc6nc6ccccc56)cc4)cc3)c3ccccc3nc2c1`, the inhibition is 4.94%.

The record behind these values is ChEMBL document CHEMBL3433997, “St. Jude Leishmania screening dataset” (2016).
